# Results as given in PubChem BioAssay (NCI).
# The panel holds about 79,000 compounds, 15% with a hit somewhere; the sample as a whole holds those more often. Unmarked numbers belong to inactive results. Activity calls are given as the source filed them. Cut-off read from the data, not from the text of the source: active = growth inhibition above about 70%; inactive = the rest.
# Key:
# [1] = NCI Yeast Anticancer Drug Screen. Data for the rad52 strain (AID 147);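 note: 0% = growth of vehicle-treated control cultures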; conditions: S. cerevisiae rad52 mutant growth inhibition, stronger effect = higher value
# In short: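 Measured: yeast growth inhibition. System: strain with a defined DNA damage repair alteration. Reference: vehicle-treated control cultures.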
# [2] = NCI Yeast Anticancer Drug Screen. Data for the wt1 strain (AID 149);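 note: 0% = growth of vehicle-treated wt1 cultures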; conditions: S. cerevisiae wt1 strain (SPY 50644) growth inhibition, stronger effect = higher value
# In short: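 Each compound is tested on wt1 yeast and the loss of growth versus vehicle gives the inhibition value.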
# [3] = NCI Yeast Anticancer Drug Screen. Data for the rad50EPP+ strain (AID 151);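 note: 0% = growth of vehicle-treated control cultures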; conditions: S. cerevisiae rad50 mutant strain, stronger effect = higher value
# In short: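 One strain with a rad50 alteration (rad50EPP+) was compound-treated, its growth then compared to that of vehicle controls.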
# [4] = NCI Yeast Anticancer Drug Screen. Data for the rad50 strain (AID 155);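 note: 0% = growth of vehicle-only cultures of the same strain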; conditions: S. cerevisiae rad50 strain growth inhibition, stronger effect = higher value
# In short: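 Vehicle-treated cultures provide the reference for the growth inhibition reported for compound-exposed, repair-deficient yeast.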
# [5] = NCI Yeast Anticancer Drug Screen. Data for the mec2-1 strain (AID 157); conditions: S. cerevisiae mec2-1 strain, stronger effect = higher value
# In short: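 Test agents were screened against the mec2-1 yeast strain, with defined DNA repair or cell cycle alteration. Growth was scored as inhibition against vehicle-only controls.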
# [6] = NCI Yeast Anticancer Drug Screen. Data for the rad14 strain (AID 159);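 note: 0% = growth of vehicle-treated control cultures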; conditions: S. cerevisiae rad14 strain growth inhibition, stronger effect = higher value
# In short: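 Inhibition of growth is reported for a repair-deficient yeast mutant following compound treatment, calculated relative to cultures that received vehicle.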
# [7] = NCI Yeast Anticancer Drug Screen. Data for the sgs1 mgt1 strain (AID 161);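 note: 0% = growth of cultures given vehicle only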; conditions: S. cerevisiae sgs1 mgt1 strain, stronger effect = higher value
# In short: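 Read-out: growth inhibition vs vehicle controls. Cells: mutant yeast strain deficient in DNA damage repair.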
# [8] = NCI Yeast Anticancer Drug Screen. Data for the CLN2oe strain (AID 163);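 note: 0% = growth of vehicle-only control cultures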; conditions: S. cerevisiae CLN2oe strain, stronger effect = higher value
# In short: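 Here, growth inhibition in a cell-cycle-altered yeast strain after compound exposure was quantified against vehicle control growth.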
# [9] = NCI Yeast Anticancer Drug Screen. Data for the cln2 rad14 strain (AID 165);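 note: 0% = growth equal to vehicle treated cultures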; conditions: S. cerevisiae cln2 rad14 strain, stronger effect = higher value
# In short: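 Growth of compound-exposed yeast (cln2 rad14 genotype) measured and expressed as inhibition relative to vehicle.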
# [10] = NCI Yeast Anticancer Drug Screen. Data for the bub3 strain (AID 167); conditions: S. cerevisiae bub3 mutant strain, stronger effect = higher value
# In short: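 Mutant yeast screening strain plus compound; vehicle-treated cultures serve as the 0% inhibition reference.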
# [11] = NCI Yeast Anticancer Drug Screen. Data for the wt2 strain (AID 169); conditions: S. cerevisiae wt2 strain growth inhibition, stronger effect = higher value
# In short: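 Genetically defined yeast strains from a DNA-repair/cell-cycle panel were used. Compound-exposed yeast growth was measured, and the inhibition was calculated relative to vehicle treatment.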
# [12] = NCI Yeast Anticancer Drug Screen. Data for the mlh1 strain (AID 171);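 note: 0% = growth of vehicle-treated control cultures of the same strain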; conditions: S. cerevisiae mlh1 strain growth inhibition, stronger effect = higher value
# In short: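 Here the genetically defined yeast mutant is grown with each compound, and the extent to which its growth falls below that of vehicle-exposed cells is reported.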
# [13] = NCI Yeast Anticancer Drug Screen. Data for the sgs1 strain (AID 173);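 note: 0% = growth of vehicle-only control cultures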; conditions: S. cerevisiae sgs1 mutant, stronger effect = higher value
# In short: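 Relative growth inhibition, referenced to vehicle, was determined in a yeast strain with a defined alteration affecting DNA damage repair or cell cycle control after compound exposure.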
# [14] = NCI Yeast Anticancer Drug Screen. Data for the mlh1 rad18 strain (AID 175); conditions: S. cerevisiae mlh1 rad18 strain growth inhibition, stronger effect = higher value
# In short: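 In this whole-cell yeast screen, a strain with altered DNA damage repair is challenged with compound, and its growth is measured against matched vehicle-treated controls.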
# [15] = NCI Yeast Anticancer Drug Screen. Data for the rad18 strain (AID 177); conditions: S. cerevisiae rad18 mutant growth inhibition, stronger effect = higher value
# In short: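 Screen uses a yeast strain with a defined lesion in DNA damage repair; compound effect is read as loss of growth compared to untreated vehicle cultures.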
# [16] = at 5.0 µM (retest, dose inferred, filed as 0.5)
# [17] = at 50.0 µM (retest, dose inferred, filed as 5.0)
smiles,measurement,setting,value
c1ccc2c(c1)ccc1c3ccncc3ccc21,growth inhibition,[1]; at 1.2 µM,15%
same,growth inhibition,[1]; at 3.7 µM,80% (active)
same,growth inhibition,[1]; at 11.0 µM,99% (active)
same,growth inhibition,[1]; at 33.0 µM,99% (active)
same,growth inhibition,[1]; at 100.0 µM,95% (active)
same,growth inhibition,[2]; at 1.2 µM,-6%
same,growth inhibition,[2]; at 3.7 µM,-3%
same,growth inhibition,[2]; at 11.0 µM,47%
same,growth inhibition,[2]; at 33.0 µM,99% (active)
same,growth inhibition,[2]; at 100.0 µM,97% (active)
same,growth inhibition,[3]; at 1.2 µM,35%
same,growth inhibition,[3]; at 3.7 µM,86% (active)
same,growth inhibition,[3]; at 11.0 µM,98% (active)
same,growth inhibition,[3]; at 33.0 µM,98% (active)
same,growth inhibition,[3]; at 100.0 µM,92% (active)
same,growth inhibition,[4]; at 1.2 µM,12%
same,growth inhibition,[4]; at 3.7 µM,74% (active)
same,growth inhibition,[4]; [16],90% (active)
same,growth inhibition,[4]; at 11.0 µM,98% (active)
same,growth inhibition,[4]; at 33.0 µM,99% (active)
same,growth inhibition,[4]; [17],94% (active)
same,growth inhibition,[4]; at 50.0 µM,97.8% (active)
same,growth inhibition,[4]; at 100.0 µM,93% (active)
same,growth inhibition,[5]; at 1.2 µM,3%
same,growth inhibition,[5]; at 3.7 µM,4%
same,growth inhibition,[5]; [16],-15%
same,growth inhibition,[5]; at 11.0 µM,85% (active)
same,growth inhibition,[5]; at 33.0 µM,99% (active)
same,growth inhibition,[5]; [17],95% (active)
same,growth inhibition,[5]; at 50.0 µM,98.2% (active)
same,growth inhibition,[5]; at 100.0 µM,98% (active)
same,growth inhibition,[6]; at 1.2 µM,9%
same,growth inhibition,[6]; at 3.7 µM,15%
same,growth inhibition,[6]; at 11.0 µM,90% (active)
same,growth inhibition,[6]; at 33.0 µM,99% (active)
same,growth inhibition,[6]; at 100.0 µM,96% (active)
same,growth inhibition,[7]; [16],-15%
same,growth inhibition,[7]; [17],97% (active)
same,growth inhibition,[7]; at 50.0 µM,98% (active)
same,growth inhibition,[8]; at 1.2 µM,0%
same,growth inhibition,[8]; at 3.7 µM,13%
same,growth inhibition,[8]; at 11.0 µM,93% (active)
same,growth inhibition,[8]; at 33.0 µM,99% (active)
same,growth inhibition,[8]; at 100.0 µM,96% (active)
same,growth inhibition,[9]; [16],-11%
same,growth inhibition,[9]; [17],96% (active)
same,growth inhibition,[9]; at 50.0 µM,96% (active)
same,growth inhibition,[10]; at 1.2 µM,8%
same,growth inhibition,[10]; at 3.7 µM,35%
same,growth inhibition,[10]; [16],16%
same,growth inhibition,[10]; at 11.0 µM,93% (active)
same,growth inhibition,[10]; at 33.0 µM,99% (active)
same,growth inhibition,[10]; [17],96% (active)
same,growth inhibition,[10]; at 50.0 µM,97.1% (active)
same,growth inhibition,[10]; at 100.0 µM,98% (active)
same,growth inhibition,[11]; at 1.2 µM,-3%
same,growth inhibition,[11]; at 3.7 µM,0%
same,growth inhibition,[11]; at 11.0 µM,80% (active)
same,growth inhibition,[11]; at 33.0 µM,99% (active)
same,growth inhibition,[11]; at 100.0 µM,96% (active)
same,growth inhibition,[12]; at 1.2 µM,4%
same,growth inhibition,[12]; at 3.7 µM,2%
same,growth inhibition,[12]; at 11.0 µM,83% (active)
same,growth inhibition,[12]; at 33.0 µM,99% (active)
same,growth inhibition,[12]; at 100.0 µM,96% (active)
same,growth inhibition,[13]; at 1.2 µM,-3%
same,growth inhibition,[13]; at 3.7 µM,12%
same,growth inhibition,[13]; at 11.0 µM,96% (active)
same,growth inhibition,[13]; at 33.0 µM,99% (active)
same,growth inhibition,[13]; at 100.0 µM,94% (active)
same,growth inhibition,[14]; [16],-4%
same,growth inhibition,[14]; [17],94% (active)
same,growth inhibition,[14]; at 50.0 µM,97.5% (active)
same,growth inhibition,[15]; at 1.2 µM,-2%
same,growth inhibition,[15]; at 3.7 µM,18%
same,growth inhibition,[15]; at 11.0 µM,96% (active)
same,growth inhibition,[15]; at 33.0 µM,99% (active)
same,growth inhibition,[15]; at 100.0 µM,94% (active)
